# From PubChem
# Shown are actives, neighbours in structure and some others; about 3.9% of the full set was active somewhere.
# PLK1 PBD inh: blocks phosphopeptide binding to human PLK1 polo-box domain; P53350; Plk1 PBD binding of FITC phosphopeptide, fluorescence polarization; actives 2.8% (n = 360,000); Potency, µM, inactives show max response, negative = inhibition, usual class: inhibitors; also: series mostly up to about 57 µM; % is scaled to controls: 0 for no effect and ±100 for the full control effect; nearly all actives have a fitted effect of over 65% in size
# BRCA1 expr act: activators of BRCA1 expression | MCF7-BRCA1-FFLuc reporter, luminescence, 48 h; response scale: scaled: vehicle 0%, 10 µM genistein 100% | Potency, µM (highest dose often 46.1 µM), for the others: at the top dose activation, actives largely listed as activators | AID 624202 | actives 1.1% (n = 380,000); also: nearly all actives have a fitted effect of over 80% in size
#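 Luminescence from a BRCA1-driven firefly luciferase in MCF7 cells was read after 48 h compound exposure at 37 C. Data normalized against DMSO and a 10microM genistein activation control, then curve-fitted across the titration.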
# VDR inh: vitamin D3 receptor (human) inhibition. P11473. VDR-SRC2-3 peptide fluorescence polarization, 2 h. Potency, µM, inactives show max response, negative = inhibition, most hits filed as inhibitors. actives 0.93% (n = 400,000); also: % is scaled to controls: 0 for no effect and ±100 for the full control effect
# Target sequence (P11473 whole entry, looked up): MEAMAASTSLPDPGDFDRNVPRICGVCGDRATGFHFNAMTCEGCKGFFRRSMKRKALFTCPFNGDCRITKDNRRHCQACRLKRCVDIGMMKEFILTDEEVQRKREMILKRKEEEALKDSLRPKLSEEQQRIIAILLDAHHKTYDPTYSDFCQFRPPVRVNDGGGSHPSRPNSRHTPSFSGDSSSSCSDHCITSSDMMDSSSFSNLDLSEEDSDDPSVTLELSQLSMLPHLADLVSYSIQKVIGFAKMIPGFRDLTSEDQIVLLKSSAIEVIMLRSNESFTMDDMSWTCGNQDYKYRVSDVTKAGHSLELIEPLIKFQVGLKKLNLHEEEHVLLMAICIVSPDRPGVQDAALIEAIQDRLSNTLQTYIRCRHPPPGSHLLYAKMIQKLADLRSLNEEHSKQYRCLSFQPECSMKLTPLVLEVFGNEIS
#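 Compounds are added to VDR with labelled SRC2-3 coactivator peptide and held 2 h at room temperature. Inhibition of the VDR–peptide interaction is then read as a change in fluorescence polarization.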
# Tb PFK block: blocks T. brucei phosphofructokinase | O15648 | T. brucei PFK, ADP-Glo luminescence | Potency, µM (highest dose often 57.5 µM), for inactives: at the top dose activity, negative = inhibition, actives largely listed as inhibitors | actives 0.17% (n = 330,000) | AID 485367;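 also: 0% = uninhibited 1x PFK enzyme wells and -100% = no-enzyme wells; nearly all actives have a fitted effect of over 60% in size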
#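 PFK 1.25 nM, F6P 0.5 mM, ATP 0.1 mM, 0.1 M TEA pH 8.0, 5 mM MgCl2, 0.01% Tween20, 0.1% BSA; 45 min RT. ADP-Glo readout. qHTS titration up to 57 uM; curves fitted, compounds curve-classed.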
# An asterisk follows results filed as active; ? = inconclusive; . = no result given; ! = a repeat was not active. Calls follow the shape of the dose curve; as a rule, active = well fitted curve in the direction sought with a large enough effect; inconclusive = small, poorly fitted or top-dose-only effect, or another doubt; inactive = no such curve, though single readings can be large; an effect the other way counts as inactive or inconclusive. Potency is read from the fitted curve at half-maximal effect.
SMILES,PLK1 PBD inh,BRCA1 expr act,VDR inh,Tb PFK block
O=C1/C(=C\c2cccs2)CCC/C1=C/c1cccs1,.,.,40µM*,.
CC(C)c1ccc(/C=C2\SC(=O)N(CC(=O)NC3CCS(=O)(=O)C3)C2=O)cc1 (centres undefined),-13%,?,-9%,-11%
COc1cc(C=NCc2ccccc2)ccc1O,3%,2%,.,.
Cc1ccc(NC(=O)c2ccc(F)cc2)nc1,0%,?,-8%,0%
COc1cc(/C=C2/C(=N)N3N=C(C(C)C)SC3=NC2=O)ccc1OS(=O)(=O)c1ccccc1,38µM*,0%,56µM*,-4%
COc1ccc(-n2sc3ccccc3c2=O)cc1,2.7µM*,12%,.,.
C/C(=N\O)c1ccc2c3c([nH]c2c1)CCCC3,-12%,10µM*,9%,-6%
Cc1csc(SCC(=O)Nc2nc(-c3ccccc3)cs2)n1,-4%,63%,6%,-1%
O=c1[nH]c2ccccc2nc1/C=C/c1ccc(O)cc1,2%,?,6%,-1%
CSc1ccc(-c2sc(Nc3cccc4ccccc34)n[n+]2-c2ccccc2)cc1,?,-72%,79µM*,0%
Cc1cc(NC(=O)CSc2nc(N)c(NC(=O)c3ccco3)c(=O)[nH]2)no1,30µM*,2%,?,-5%
Cc1ccccc1Cn1ccc(-c2ccc3c(c2)OCO3)n1,-2%,?,18%,-1%
CCOc1ccc(S(=O)(=O)N2CCN(CN3C(=O)CC4(CCCC4)C3=O)CC2)cc1,-9%,3%,18%,5%
O=C(O)/C=C/c1cn(Cc2ccccc2)nc1-c1ccc(Cl)cc1,-3%,-16%,2%,-1%
COc1ccc(-c2cc(-c3cc(F)ccc3O)[nH]n2)cc1OC,-2%,10µM*,19%,1%
O=C(Cn1c(=O)n(Cc2ccco2)c(=O)c2oc3ccccc3c21)Nc1ccc(F)cc1F,.,.,14%,.
Cc1nc2c(C(=O)NCCC3=CCCCC3)c[nH]n2c(=O)c1Cl,24µM*,7%,-18%,0%
CCN(CC)c1ccc(Nc2nc(-c3cccnc3)cs2)cc1,-13%,4µM*,?,6%
COc1ccc(/C=N/N2CCOCC2)cc1O,-1%,1%,0%,-1%
CCCn1c(SC(C)C(=O)NC2CCCC(C)C2C)n[nH]c1=O (centres undefined),-22%,0%,.,.
CC(C)c1ccc(NC(=O)C2CCCN2S(=O)(=O)c2ccc3nc(-c4ccccc4)[nH]c3c2)cc1 (centres undefined),.,.,16%,.
c1ccc2c(c1)nnn2Cc1nnc2sc(-c3ccc4c(c3)OCCO4)nn12,11µM*,-4%,8%,-4%
Cc1noc(NS(=O)(=O)c2ccc(NC(=O)c3ccc(Br)cc3)cc2)c1C,.,.,-10%,.
CCOc1ccc(CNC(=O)Cn2ccc3cc(S(=O)(=O)N4CCCC4)ccc32)cc1,27µM*,2%,-14%,3%
Cc1c(Cl)cccc1NC(=S)Nn1cnnc1,7.5µM*,8%,79µM*,-9%
SMILES,PLK1 PBD inh,BRCA1 expr act,VDR inh,Tb PFK block
O=C(O)c1ccc(/C=N/NC(=O)c2ccc(CN3c4cccc5cccc(c45)S3(=O)=O)cc2)cc1,34µM*,12%,-2%,-7%
CNc1ccc(S(=O)(=O)NCC(=O)NCCCc2ccccc2)cc1[N+](=O)[O-],6µM*,-9%,?,?
CC(C)CCn1c(O)c(N=Nc2ccccn2)c2ccccc21,-5%,-62%,-13%,0%
CCOC(=O)c1ccc(NC(=O)c2ccccc2[N+](=O)[O-])cc1,30µM*,18%,?,2%
c1ccc(CSc2ncnc3c2ncn3C2CCCCO2)cc1 (centres undefined),-5%,?,10%,.
Cc1ccc(C(=O)NCC2CCCO2)cc1N1CCCC1=O (centres undefined),27µM*,-4%,7%,-2%
CCSc1nnc(NC(=O)CSc2nccn2-c2cccc(C)c2C)s1,3.8µM*,16%,?,-1%
c1ccc(-c2ccc(-n3ccnc3)cc2)cc1,-7%,10µM*,-2%,2%
CC(C)c1ccc(/C=C/C(=O)NC2=NCCS2)cc1,.,.,.,-1%
COC(=O)C(Cc1ccccc1)NC(=O)CNS(=O)(=O)c1ccc(Br)cc1 (centres undefined),-8%,0%,-7%,-1%
CCCc1cc(=O)[nH]c2nnc(SCC(=O)Nc3cccc(C)c3)n12,.,.,2%,.
Cc1ccc2oc(C(=O)Nc3cccc(Cl)c3)cc(=O)c2c1,.,.,10%,.
Cc1ccc(CCNC(=O)C(C)n2nc(C)c3c(C)n(-c4ccc(C)cc4)nc3c2=O)cc1 (centres undefined),.,.,8%,.
O=C(Nc1cccc(NC(=O)c2ccccc2[N+](=O)[O-])n1)c1ccccc1[N+](=O)[O-],2.7µM*,-49%,-10%,0%
O=C(CCS(=O)(=O)c1ccc2c(c1)NC(=O)CO2)NCc1ccccc1,-10%,-9%,-6%,1%
CCOC(=O)c1ccccc1NC(=O)Cn1nnc2sc3c(c2c1=O)CCCC3,.,.,6%,.
COc1ccc(Cl)cc1NS(=O)(=O)c1c(C)nc2scc(C)n2c1=O,.,.,-25%,.
O=C(Oc1ccccc1C(=O)Nc1ccccc1)c1ccc(Br)c([N+](=O)[O-])c1,?,65%,50µM*,-3%
COc1cc(NC(=O)CN(C)Cc2cccc(F)c2)c(C)cc1[N+](=O)[O-],27µM*,-15%,?,-1%
Cc1ccc(C(C2=C(O)CC(C)(C)CC2=O)C2C(=O)CC(C)(C)CC2=O)o1 (centres undefined),6µM*,22%,50µM*,?
COc1cc(C(N)=O)cc(Cl)c1OC,-7%,14%,-9%,3%
COc1ccc(-c2cc(C(=O)N/N=C/c3ccc(OC)c(COCC(F)(F)C(F)F)c3)c3ccccc3n2)c(OC)c1,3µM*,-27%,-17%,-1%
COc1cccc([C@@H]2Oc3ccc(OC)cc3[C@H](O)[C@H]2O)c1,.,.,2%,.
c1nc(NCc2ccc3c(c2)OCO3)c2cc(-c3ccoc3)ccc2n1,.,0%,-4%,1%
COc1ccc(CCNC(=O)COc2ccc([N+](=O)[O-])cc2)cc1,19µM*,-14%,28µM*,-11%
SMILES,PLK1 PBD inh,BRCA1 expr act,VDR inh,Tb PFK block
CC1=CC(C)(C)Nc2ccc(OC(=O)c3ccco3)cc21,-8%,-84%,-10%,-4%
S=c1[nH]nc(-c2ccncc2)n1/N=C/c1cn(-c2ccccc2)nc1-c1ccccc1,-8%,13µM*,7%,4%
CC(C)C1N=C(c2ccc3c(c2)OCO3)CC(c2ccccc2O)N1 (centres undefined),-25%,0%,79µM*,4%
COCCN1Cc2cccc(C(=O)Nc3ccc(Cl)cc3Cl)c2C1=O,.,-14%,10%,.
C[C@@H]1CN([C@H](C)CO)C(=O)CCCn2nncc2CO[C@H]1CN(C)Cc1ccc(Oc2ccccc2)cc1,3%,-8%,.,.
CNc1nc(-c2ccc3c(c2)OCO3)nc2ccccc12,.,.,1%,.
CC1CC1C(=O)Nc1nc(-c2ccccn2)cs1 (centres undefined),?,3%,79µM*,-1%
